Compounds without any hit were thinned out: in the full panel of roughly 83,000, 20% have a hit.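 Values shown are percent growth following 48 h exposure of cells in 96-well plates to a single concentration of compound; below 10 was considered active.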 The source made the active and inactive calls.
These compounds were tested on MDA-MB-468 breast (assay: NCI-60 one-dose screen, 48 h (100 = growth as untreated, 0 = no growth, -100 = all killed)). Settings: 10 µM unless noted.

SMILES | growth
Cc1[nH]n(-c2cccc(Cl)c2)c(=O)c1/C=C1\C=Nc2ccc(Br)cc21 | 35.7% (inactive)
S=C(SSC(=S)N(c1ccccc1)c1ccccc1)N(c1ccccc1)c1ccccc1 | 107% (inactive)
COc1ccc(S(=O)(=O)Nc2c(/C=C\c3cc(OC)c(OC)c(OC)c3)ccc(OC)c2O)cc1 | 10.9% (inactive)
CCN(CC)CCOc1ccc(NC(=O)C(C(C)C)N2C(=O)/C(=C/c3ccc(Br)cc3)SC2=S)cc1 (stereo not given) | 63.2% (inactive)
COc1ccc(-c2nn(-c3ccccc3)cc2/C=C2\SC(=O)NC2=O)cc1 | 107% (inactive)
COc1cc(C(C)(C)C)cc(OC)c1C(O)(c1c(OC)cc(C(C)(C)C)cc1OC)c1c(OC)cc(C(C)(C)C)cc1OC | -88.3% (active)
NC(=S)Nc1ccc2c(c1)Cc1ccccc1-2 | 69.4% (inactive)
CC1(c2ccccc2)CO1 (stereo not given) | 110% (inactive)
CCc1ccc(NC(=O)N[C@@H](Cc2cccc(F)c2)C(=O)N[C@@H]2C(=O)N3CCC[C@H]3C(=O)N3CCCC[C@H]3C(=O)N[C@@H](CO)C(=O)N3C[C@H](C)C[C@H]3C(=O)O[C@H]2C)c(F)c1 | -7.85% (active)
Cn1cc(C(=O)c2nc(-c3c[nH]c4ccccc34)no2)c2cc(F)ccc21 | 63% (inactive)
Cc1ccc2nc(-[n+]3cc4ccccc4cc3C)ccc2c1 | -14.5% (active)
COC(=O)c1c2c(c(C)[n+]([O-])c1C)C(=O)C(NCc1ccc(Cl)cc1)=CC2=O | 39.8% (inactive)
O=C(Nc1ccc(NCCN2CCOCC2)nc1)c1ccc([N+](=O)[O-])cc1 | 104% (inactive)
Nc1ncnc2c1N=C(c1ccc3c(c1)OCO3)CC(c1cccc(Nc3ccnc4cc(Cl)ccc34)c1)N2 (stereo not given) | 33.2% (inactive)
CCOC(=O)c1c(C)nc2c(c1N)C(=O)C(=O)N2CCc1ccc(OC)c(OC)c1 | 49% (inactive)
Cc1nc(N)sc1Sc1nc2ccc(Cl)cc2c(=O)n1-c1ccc(Oc2ccccc2)cc1 | 76.6% (inactive)
Cc1cn(-c2cc(NC(=O)c3cncc(C#Cc4cnc5ccc(O[C@H]6CCOC6)nn45)c3)cc(C(F)(F)F)c2)cn1 | 145% (inactive)
Nc1cc2c(cc1Cl)-c1ccc(Cl)cc1C2=O | 86.1% (inactive)
COc1ccc(-c2nc3cc(Cl)c(Cl)cc3n2CC(=O)N=Nc2c(O)[nH]c3ccccc23)cc1 | 60.6% (inactive)
COc1ccc(/C=C2\CCCC3C2=Nc2ccccc2NC3c2ccc(OC)cc2)cc1 (stereo not given) | 43.6% (inactive)

SMILES | growth
FC(F)(F)c1cccc(CNC2CCN(CCc3ccccc3)CC2)c1 | 87.2% (inactive)
COc1cc2c3c(n(CCCNCC4CC4)c(=O)c2cc1OC)-c1cc2c(cc1C3=O)OCO2 | 41.4% (inactive)
C=C1C(=O)O[C@@H]2[C@H]3[C@H](COC(C)=O)[C@@H](OC(C)=O)C[C@H]3C(=C)[C@@H](O)C[C@@H]12 | 77% (inactive)
CN(O)c1nc(N(C)O)nc(N2CCOCC2)n1 | -6.58% (active)
Cc1ccc(NC(=O)c2ccc(CN3CCN(C)CC3)c(C(F)(F)F)c2)cc1Oc1ccc(-c2[nH]nc3ncnc(N)c23)cc1 | 117% (inactive)
C=Cc1cnc(Nc2ccc(OC)cc2)nc1NCCCNC(=O)C1CCC1 | 46.4% (inactive)
COc1cc(NCCCCN=C(N)NC(N)=NC(C)C)c2ncccc2c1 | -61.8% (active)
O=C(Cn1c[n+](CC(=O)c2ccc(-c3ccccc3)cc2)c2ccccc21)Nc1cccc2cccnc12 | -6.11% (active)
CCOC(=O)c1c(/C=C/C(=O)O)nc2ccccc2c1/C=C/c1ccccc1 | 7.2% (active)
O=C1Nc2ccccc2/C1=C/C(=O)c1ccc(N2CCCCC2)cc1 | 80% (inactive)
COc1ccc(C(O)c2cc3c(N)c(C(=O)Nc4cccc(Cl)c4)sc3nc2C)cc1 (stereo not given) | 22.4% (inactive)
CC(C)c1c(C(=O)Nc2ccccc2)c(-c2ccccc2)c(-c2ccc(F)cc2)n1CC[C@@H]1CC=CC(=O)O1 | -48.3% (active)
CN1CCN(c2nc3scc(-c4ccccc4)c3c(=O)[nH]2)CC1 | 98.1% (inactive)
CC1(C)[C@@H](NOCCCN)CC[C@]2(C)[C@H]3C(=O)C=C4[C@@H]5C[C@](C)(C(=O)O)CC[C@]5(C)CC[C@@]4(C)[C@]3(C)CC[C@@H]12 | -39.5% [100 µM] (active)
C/C(=N/NC(=S)Nc1ccccc1)c1nc2ccc(Cl)cc2[nH]1 | -44.3% (active)
COc1ccc(-c2cc(-c3ccc(Cl)cc3)c(C#N)c(=O)n2Cc2ccc(C(=O)O)cc2)cc1 | 73.7% (inactive)
S=CN1CCCCC1 | 93% (inactive)
COc1cccc(-c2nn(-c3ccccc3)cc2-c2ccnc(NCCNS(=O)(=O)c3ccccc3)c2)c1 | 14.5% (inactive)
Cc1ccc(/C=C(\C#N)c2cc3ccccc3[nH]2)cc1 | 43.2% (inactive)
CC(=O)NCc1cc(C)c(C)cc1C | 93.4% (inactive)

From PubChem BioAssay (NCI)
